Results published in PubChem BioAssay AID488899 (Broad Institute, 2010).
In all, about 330,000 compounds went through this assay and about 2,800 (0.85%) were called active. Many of the other results were omitted from the sample, so actives are more common in it than they were. Unmarked numbers belong to inactive results.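 Rule for the calls: active = mean inhibition across replicates of 60% or more, whatever share of single replicates reaches that level; inconclusive = some that reach 60%, reason not given; inactive = mean inhibition across replicates below 60%.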

Experiment: MITF transcriptional activity suppression – cell-based, SK-MEL-5, single point, luciferase, primary screen (AID 488899)
Details: SK-MEL-5 TRPM1 promoter luciferase, 24 h; at 12.5 µM; stronger effect = higher value
COc1ccc(-n2nc3c(N4CCC(C(=O)NCc5ccccc5)CC4)nnc(C)c3c2C)cc1 showed an inhibition of 40.6%. CCc1ccc2nc(N(CCCN(C)C)C(=O)c3ccc4c(c3)OCCO4)sc2c1 showed an inhibition of -67.8%. For O=C(C1CC(=O)N(C2CCCC2)C1)N1CCN(c2cccc(C(F)(F)F)c2)CC1 (centres undefined), the inhibition was 3.91%. O=C(CCNC(=O)c1ccc([N+](=O)[O-])cc1)NC1CCCCC1 gave an inhibition of 8.98%. In the case of C#CCOCCOCCOCCNc1nc(N2CCOCC2)nc(N2CCN(C(=O)[C@H](Cc3ccc(O)cc3)n3cc(CCO)nn3)CC2)n1, the inhibition is reported as 4.74%. Work on FC(F)(F)c1cccc(Cc2noc(CN3CCC(N4CCCCC4)CC3)n2)c1 yielded an inhibition of 1.26%. CC(OC(=O)CNC(=O)c1ccc(Cl)c([N+](=O)[O-])c1)C(=O)NCc1ccco1 (centres undefined) gave an inhibition of -4.83%. Work on Cc1ccccc1-c1n[nH]c(=S)n1/N=C/c1ccc(-c2ccccc2Br)o1 yielded an inhibition of 10.7%. In the case of CN1c2ccc(C=O)c3c(C=O)ccc(c23)N(C)C1(C)C, the inhibition is reported as 96.4% (active). In the case of O=C1C(Cl)=C(Oc2ccccc2)C(=O)c2ccccc21, the inhibition is reported as 89.7% (active). In the case of CCCc1ccc(OCc2ccc(C(=O)N/N=C/c3cccc([N+](=O)[O-])c3)o2)c(OC)c1, the inhibition is reported as 69.2% (active). O=C(CN1CCN(S(=O)(=O)c2ccc(Br)cc2)CC1)Nc1ccccc1C(=O)c1ccccc1 gave an inhibition of -0.0235%. Work on CCOC(=O)N1CCN(C(=O)C2CCCN(c3ncnc4c3sc3cccc(F)c34)C2)CC1 (centres undefined) yielded an inhibition of 28.8%. In the case of Fc1ccccc1/C=N/Nc1cc(N2CCCCC2)ncn1, the inhibition is reported as -35%. With COc1cccc(CNCCc2c[nH]c3ccccc23)c1OCc1ccccc1F the inhibition was 95.2% (active). With CC(C)OC(=O)c1ccc(NCc2cc(O)ccc2O)cc1Cl the inhibition was 5.02%. In the case of O=c1[nH]c(NCCO)nnc1Cc1ccc(Cl)cc1, the inhibition is reported as 5.61%. Work on O=C(c1cc(COc2ccc(F)cc2F)on1)N1CCOCC1 yielded an inhibition of -44.5%. Work on COc1ccc(-c2cc(C(=O)NC(Cc3c[nH]c4ccccc34)C(=O)O)c(C)o2)cc1OC (centres undefined) yielded an inhibition of 9.33%. Work on CCCCCN(C(=O)NC(=O)Nc1ccccc1C)S(C)(=O)=O yielded an inhibition of 4.88%. In the case of CC1(C)CC(N2CCN(C(c3ccccc3)c3ccccc3)CC2)=CC(=[N+]2CCCCC2)C1, the inhibition is reported as 94% (active). CC[C@]12c3[nH]c4ccc(Cl)cc4c3CCN1C(=O)[C@@H](CC(=O)NCCCOC)C[C@@H]2C(=O)N1CCN(C(=O)c2ccco2)CC1 gave an inhibition of -7.5%. With CN(C)S(=O)(=O)Oc1ccccc1C(=O)Nc1ccccc1Cl the inhibition was -7.26%. With CC(=O)NC(CC(=O)Nc1nccs1)c1ccccc1 (centres undefined) the inhibition was -5.93%. In the case of CC(=O)/C(=N\Nc1ccc(Cl)cc1Cl)Sc1cccc2cccnc12, the inhibition is reported as 65.6% (active). With C#CCOCCOCCOCCNc1nc(N2CCN(C(=O)CCCCCCCCCCNC(=O)[C@H](CCCCN)n3cc(C)nn3)CC2)nc(N2CCN(C(=O)CCCCCCCCCCNC(=O)[C@H](CO)n3cc(CCCSC)nn3)CC2)n1 the inhibition was 47.5%. OCC1(CO)CC2(C1)CC(CO)(CO)C2 gave an inhibition of -3.8%. C[C@H](CO)N1C[C@H](C)[C@H](CN(C)CC2CC2)Oc2ccc(NC(=O)CCN3CCOCC3)cc2C1=O gave an inhibition of -4.39%. Compound CCOC(=O)C1(Cc2ccccc2C)CCCN(S(C)(=O)=O)C1 (centres undefined) has an inhibition of 0.048%. Compound C=CCn1c(CNS(=O)(=O)c2ccc(Br)cc2)nnc1SC has an inhibition of -0.805%. In the case of CC1CCCCC1NC(=O)/C(C#N)=C/C=C/c1ccccc1[N+](=O)[O-] (centres undefined), the inhibition is reported as 87% (active). COC(=O)c1ccc(NCc2cc(O)ccc2O)cc1 showed an inhibition of -5.57%. CC1CCN(Cc2nc3c(c(=O)n(C)c(=O)n3C)n2CCc2ccccc2)CC1 showed an inhibition of -2.78%. Compound O=C(CN1C(=O)c2ccccc2S1(=O)=O)NC1CCCCC1 has an inhibition of 4.83%. Compound CCOC(=O)N1CCN(c2c(NCCCN3CCCC(C)C3)c(=O)c2=O)CC1 (centres undefined) has an inhibition of -5.22%. In the case of COc1cc(C#Cc2ccc3cc(CCCO)oc(=O)c3c2)cc(OC)c1, the inhibition is reported as -11.2%. Compound CC(C)OCCCNC(=O)CN1C(=O)/C(=C/c2ccccc2F)Oc2ccccc21 has an inhibition of 8.17%. For CCN(CC)S(=O)(=O)c1ccc(NC(=O)c2cccnc2Cl)c(NC(=O)c2cccnc2Cl)c1, the inhibition was 74.2% (active). For C=C(C)C(=O)Nc1cccc(C2=NOC3(C2)C[C@H](C(N)=O)N(C(=O)C(c2ccccc2)c2ccccc2)C3)c1 (some centres undefined), the inhibition was 0.48%. Work on O=C(COC(=O)c1cnccn1)Nc1ccc(Cl)cc1C(F)(F)F yielded an inhibition of 8.53%. For COc1ccc(S(=O)(=O)N2CCOCC2)cc1NC(=O)Cc1coc2cc(C)ccc12, the inhibition was 5.65%. With Cc1cccc(CS(=O)(=O)c2ncc(Cl)c(C(=O)Nc3ccc(F)cc3)n2)c1 the inhibition was 41%. Work on COc1ccc(C(=O)NC2CC(C)(C)NC(C)(C)C2)cc1OC yielded an inhibition of 1.95%. For CCOC(=O)c1c(C)[nH]c2c1-c1ccccc1C(=O)C2=O, the inhibition was 106% (active). Cc1ccc(-c2csc(NC3OC(=O)c4ccccc43)n2)cc1 (centres undefined) gave an inhibition of 31.3%. CCC(=O)Nc1nnc(S(=O)(=O)N2CCCc3ccccc32)s1 gave an inhibition of 5.17%. In the case of COc1ccc(C(C[N+](=O)[O-])n2nc(C)cc2C)cc1 (centres undefined), the inhibition is reported as 27.2%. In the case of CCOc1ccc(C(=O)CCC(=O)Nc2ccncc2)cc1, the inhibition is reported as 8.37%. For CC(=NNC(=O)c1ccncc1)c1ccc(Cl)c(Cl)c1, the inhibition was -7.3%. With O=C1Nc2cc(C(=O)N3CCC(N4CCCCC4)CC3)ccc2S/C1=C\c1ccccc1 the inhibition was 88.1% (active). Compound O=C(NN=Cc1ccc([N+](=O)[O-])cc1)C1CC1 has an inhibition of -20.4%. Work on COc1ccc(NC(=O)C(=O)NCC(=O)Nc2cccc(C(F)(F)F)c2)cc1 yielded an inhibition of 3.29%. Work on CC(=O)c1cccc(NC(=O)C2CCN(C(=O)c3ccccc3Cl)CC2)c1 yielded an inhibition of 28.4%. With CCOc1ccc(C(=O)NC(=S)Nc2ccc(N3CCOCC3)c(Cl)c2)cc1[N+](=O)[O-] the inhibition was 6.29%. For C[C@H]1CN([C@@H](C)CO)C(=O)Cc2cc(NC(=O)Cc3ccccc3)ccc2O[C@H]1CN(C)S(=O)(=O)c1cccs1, the inhibition was 14.1%. In the case of CC1(C)N=C(N)NC(Nc2ccc(Cl)cc2)=N1, the inhibition is reported as 4.8%. Compound Cc1ccc(C(=O)/C=C/c2c(C)nn(-c3ccccc3)c2Cl)cc1 has an inhibition of -34.6%. CN(C)Cc1c(C(=O)N/N=C/c2ccccc2OCc2ccc(F)cc2)nnn1-c1nonc1N showed an inhibition of -15.2%. With Cc1coc2c(O)cc3c(c12)OC1(N2CCCCC2)C(=O)NCCCC31 (centres undefined) the inhibition was 77.4% (active). For CC(C)(C)NC(=O)COc1ccc(CNc2ccc3[nH]c(=O)[nH]c3c2)cc1, the inhibition was 0.891%. For COc1cc(NC(=O)c2[nH]cnc2C(N)=O)cc(C(=O)Nc2cccc(C(F)(F)F)c2)c1, the inhibition was 89.9% (active). COc1cc(OC)cc(C(=O)NNC(=O)CCOc2ccccc2OC)c1 gave an inhibition of -4.37%. For CCOc1ccc(NC(=O)CSc2nc3ccccc3c(=O)n2Cc2cccs2)cc1, the inhibition was 9.83%. Work on COc1ccc2ccccc2c1/C=N/NC(=O)c1cc(C)[nH]n1 yielded an inhibition of -14.1%. With O=C(CSc1ccccc1F)NC1CCS(=O)(=O)C1 (centres undefined) the inhibition was -4.88%. COc1ccc(S(=O)(=O)N2CCC(C(=O)N3CCc4ccccc4C3)CC2)cc1OC gave an inhibition of 1.79%. With NC(=O)C1(N2CCCCC2)CCN(C(=O)c2ccc(C#Cc3ccccc3)o2)CC1 the inhibition was 10.7%. In the case of Cc1cccc(C(=O)OC(C)CN2CCN(C)CC2)c1 (centres undefined), the inhibition is reported as -41.9%. CCN(CC)S(=O)(=O)c1ccc(N2CCOCC2)c(NC(=O)c2ccc(=O)n(C)n2)c1 showed an inhibition of 2.54%. In the case of Cc1nnc(N/N=C/c2ccccn2)[nH]c1=O, the inhibition is reported as 79.6% (active). With CCN(CC)CCn1c2ccc(Cl)cc2c2nc(C)sc21 the inhibition was 6.02%. In the case of CC(=O)Nc1ccccc1Sc1ccc2c3c(cccc13)C(=O)N(c1ccc(C)cc1)C2=O, the inhibition is reported as 65.2% (active). With Cc1ccc(-c2nnc(-c3ccc(NC(=O)c4cccs4)cc3)o2)cc1 the inhibition was 73.5% (active). Compound Cc1cc(=O)oc2cc(OCC(=O)N3CCN(c4ccc(F)cc4)CC3)c(Cl)cc12 has an inhibition of -0.292%. In the case of COc1ccc2[nH]c3c(C)c4cc[n+](C)cc4c(C)c3c2c1, the inhibition is reported as 50.4%. With Oc1c(CN2CCN(c3ccc(F)cc3)CC2)cc(Cl)c2cccnc12 the inhibition was 70.7% (active). Work on CC(Oc1ccc(-c2ccccc2)c(F)c1)c1ccn(S(=O)(=O)c2cccc3ccccc23)n1 (centres undefined) yielded an inhibition of -2.2%. With COc1ccc(C(=O)N[C@H](C(=O)NCc2ccccc2)C(C)C)cc1 the inhibition was 9.58%. COc1cccc2sc(N(CCCN(C)C)C(=O)CCS(=O)(=O)c3ccccc3)nc12 showed an inhibition of 31.1%. With S=C(NCc1cccnc1)Nc1ccc(Cl)cc1Cl the inhibition was -6.79%. In the case of CCOc1ccc(NC(=O)CSc2ncnc3c2sc2ccccc23)cc1, the inhibition is reported as 4.52%. For COCCN1C(=O)C(=O)/C(=C(/O)c2ccc(S(=O)(=O)N3CCOCC3)cc2)C1c1ccc(O)c(OC)c1 (centres undefined), the inhibition was -1.49%. For CCCCNC(=O)C(C)N(CCN(C)C)C(=O)CCCN1C(=O)NC(c2ccc(Cl)cc2)C(C(=O)OCc2ccccc2)=C1C (centres undefined), the inhibition was 91.1% (active). CCn1nnc2cc(C(=O)Nc3ccc(C(=O)OC(C)C)cc3)ccc21 showed an inhibition of 21.6%. In the case of COc1cccc2sc3cc(NCC[C@@H]4CCCN4C)ccc3c(=O)c12, the inhibition is reported as -35.6%. Cc1[nH]c2c(C(=O)N3CCCC(CCC(=O)NCc4ccccc4F)C3)cccc2c1C (centres undefined) gave an inhibition of -16%. Cc1ccccc1-n1nc(C)c2c1N=C1C(Cl)=CC(Cl)=CN1C2c1ccc(C(=O)O)cc1 (centres undefined) gave an inhibition of 5.65%. Cc1ccc(/C=C2/SC(=S)N(CCC(=O)NCCCN3CCOCC3)C2=O)cc1 gave an inhibition of -20.1%. Compound COc1ccc(C(=O)Nc2ccnn2C2CCN(Cc3ccncc3)CC2)cc1 has an inhibition of -5.32%.
